Measurements as given in PubChem BioAssay.
Results filed as inconclusive are left out. Active and inactive are the calls of the source.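 Rule for the calls, unless noted: active = binding below the plate cutoff, the plate median minus 3 SD, with a reading above zero; inconclusive = below the plate cutoff but reading exactly zero; inactive = the rest.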

Columns and labels:
[1] = rapamycin-like changes in RPL19A-GFP expression – cell-based, S. cerevisiae, multiplex flow cytometry, primary screen (AID 1862; in the data active = percent of DMSO control GFP below about 86%;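 note: lower values mimic rapamycin by blocking the RPL19A rise seen in DMSO cells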); conditions: S. cerevisiae RPL19A-GFP strain, flow cytometry fluorescence, 3 h; at 10 µM; stronger effect = lower value
[2] = TOR pathway GLN3 branch reporter MEP2-GFP changes – S. cerevisiae, multiplex flow cytometry, primary screen (AID 1867;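 active = GFP response, as percent of the DMSO control, above the screen-wide mean plus 3 SD, about 139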;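 note: median GFP channel fluorescence of barcode-gated MEP2-GFP cells measured by flow cytometry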); conditions: S. cerevisiae MEP2-GFP strain, 3 h, at 10 µM, stronger effect = higher value, 100% means same as DMSO wells
[3] = TOR pathway RTG branch CIT2 reporter changes – S. cerevisiae, GFP fusion, multiplex flow cytometry, primary screen (AID 1870;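 active = percent response above a set limit, the screen-wide mean plus 3 SD, cut at about 130% in these data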;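 note: barcoded CIT2-GFP strain pooled with four other GFP strains with rapamycin as positive control; median GFP fluorescence per well over plate mean of DMSO wells so 100% = DMSO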); conditions: S. cerevisiae CIT2-GFP expression, 3 h, at 10 µM, stronger effect = higher value
[4] = TOR pathway LAP4-GFP level changes – S. cerevisiae, multiplex flow cytometry, primary screen (AID 1873;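 active = GFP signal, as percent of the solvent control, above the screen mean plus 3 SD, about 149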); conditions: S. cerevisiae LAP4-GFP expression, 3 h, at 10 µM, stronger effect = higher value
[5] = reduced mouse 2C T cell binding to pMHC/ICAM-1 vesicles – MLPCN validation set, flow cytometry, LFA-1/ICAM-1 modulator project, pilot screen (AID 2523;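 active = response below a set limit, under 55% cells CD8-positive and vesicle-bound, and CD8 cells' 90th-percentile brightness under 279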;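 for vesicle binding response: mean PE anti-B7-1 fluorescence of CD8+ cells relative to row control; 100% = QL9-loaded vesicles with DMSO vehicle in the same plate row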); conditions: 2C mouse CD8+ T cells, at 7 µM, stronger effect = lower value; double positive events: measured here: CD8+/vesicle+ event percentage
[6] = target: Integrin beta-1 (Homo sapiens) + Integrin alpha-4 (Homo sapiens) (UniProt P13612+P05556); assay: alpha4beta1 integrin LIBS antibody binding reduction – U937 cells, HUTS-21 mAb, flow cytometry, validation set, VLA-4 allosteric modulator project, pilot screen (AID 2674;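 active = inhibition above 50%, about 3 SD of the validation set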;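 note: antibody binding induced by the VLA-4 ligand LDV present at three times its Kd; 0% = LDV ligand with antibody and no compound and 100% = antibody without LDV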); conditions: HUTS-21 LIBS mAb binding, at 6.7 µM, stronger effect = higher value, binding induced by LDV ligand
Sequence of Integrin beta-1 (Homo sapiens) + Integrin alpha-4 (Homo sapiens) (P05556 whole entry, looked up): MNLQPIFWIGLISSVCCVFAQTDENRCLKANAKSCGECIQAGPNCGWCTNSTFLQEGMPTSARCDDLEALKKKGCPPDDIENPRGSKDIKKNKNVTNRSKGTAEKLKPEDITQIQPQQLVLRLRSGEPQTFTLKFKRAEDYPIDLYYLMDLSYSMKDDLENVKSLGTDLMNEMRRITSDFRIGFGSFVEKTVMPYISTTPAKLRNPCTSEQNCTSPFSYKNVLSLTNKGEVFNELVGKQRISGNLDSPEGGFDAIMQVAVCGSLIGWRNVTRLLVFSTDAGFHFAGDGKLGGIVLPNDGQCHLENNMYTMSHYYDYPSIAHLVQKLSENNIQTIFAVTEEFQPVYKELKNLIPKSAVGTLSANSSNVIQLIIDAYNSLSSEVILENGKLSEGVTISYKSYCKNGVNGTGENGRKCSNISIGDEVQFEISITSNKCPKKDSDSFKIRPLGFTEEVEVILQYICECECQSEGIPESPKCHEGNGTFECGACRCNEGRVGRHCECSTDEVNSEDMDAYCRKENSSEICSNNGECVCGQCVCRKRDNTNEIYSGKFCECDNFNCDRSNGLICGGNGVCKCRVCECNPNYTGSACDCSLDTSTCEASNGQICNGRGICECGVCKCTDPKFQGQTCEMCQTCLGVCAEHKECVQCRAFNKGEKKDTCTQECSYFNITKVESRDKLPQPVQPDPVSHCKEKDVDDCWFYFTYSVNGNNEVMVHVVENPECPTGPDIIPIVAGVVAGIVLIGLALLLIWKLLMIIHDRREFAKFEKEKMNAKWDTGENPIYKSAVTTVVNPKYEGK
Sequence of Integrin beta-1 (Homo sapiens) + Integrin alpha-4 (Homo sapiens) (P13612 whole entry, looked up): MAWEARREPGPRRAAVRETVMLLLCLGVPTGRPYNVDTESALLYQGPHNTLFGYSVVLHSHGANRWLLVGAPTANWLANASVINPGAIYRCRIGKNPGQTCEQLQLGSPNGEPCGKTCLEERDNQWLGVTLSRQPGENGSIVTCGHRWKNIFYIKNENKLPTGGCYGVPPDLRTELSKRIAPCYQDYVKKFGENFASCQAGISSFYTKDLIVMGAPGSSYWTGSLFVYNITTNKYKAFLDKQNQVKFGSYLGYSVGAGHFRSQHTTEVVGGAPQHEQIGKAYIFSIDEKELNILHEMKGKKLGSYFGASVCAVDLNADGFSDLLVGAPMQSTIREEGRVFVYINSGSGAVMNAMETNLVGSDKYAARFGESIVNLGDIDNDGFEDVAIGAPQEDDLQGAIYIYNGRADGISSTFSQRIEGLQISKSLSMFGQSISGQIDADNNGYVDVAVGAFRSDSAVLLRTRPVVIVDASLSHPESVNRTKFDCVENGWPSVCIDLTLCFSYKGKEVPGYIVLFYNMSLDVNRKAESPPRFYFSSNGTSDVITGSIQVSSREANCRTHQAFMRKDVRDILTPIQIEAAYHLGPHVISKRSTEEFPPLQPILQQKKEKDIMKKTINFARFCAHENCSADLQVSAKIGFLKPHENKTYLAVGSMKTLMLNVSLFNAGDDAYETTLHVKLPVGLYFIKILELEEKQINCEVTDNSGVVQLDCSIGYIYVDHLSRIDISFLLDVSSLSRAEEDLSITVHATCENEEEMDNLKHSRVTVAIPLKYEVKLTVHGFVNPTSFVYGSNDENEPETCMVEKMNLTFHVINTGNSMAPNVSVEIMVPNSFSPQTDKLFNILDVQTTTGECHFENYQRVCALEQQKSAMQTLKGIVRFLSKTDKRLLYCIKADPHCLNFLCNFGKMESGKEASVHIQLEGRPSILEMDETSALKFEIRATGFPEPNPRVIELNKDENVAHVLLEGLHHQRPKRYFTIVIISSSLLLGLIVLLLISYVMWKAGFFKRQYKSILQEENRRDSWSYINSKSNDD

[7] = calorie-restriction mimetic ROS inhibitors, yeast – validation compound set, pilot screen (AID 2706;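 active = superoxide response below 65% of plate, a cut near 3 SD across the whole screen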;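 note: yeast exposed to compound for one week at 30 degrees C before staining; 100% = mean of all compound wells on the same plate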); conditions: S. cerevisiae aging, superoxide DHE fluorescence; at 10 µM, stronger effect = lower value
[8] = target: Beta-adrenergic receptor kinase 1 (Homo sapiens) (UniProt P25098); assay: GRK2 binders displacing RNA aptamer, biochemical, validation, human GRK2, bead flow cytometry (AID 488806;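 active = aptamer binding inhibition above 30%, about 3 SD of noise from non-fluorescent compounds; inactive = inhibition at or below 30%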); conditions: bead-bound GRK2, FAM-aptamer displacement, at 10 µM, stronger effect = higher value
Sequence of Beta-adrenergic receptor kinase 1 (Homo sapiens) (P25098 whole entry, looked up): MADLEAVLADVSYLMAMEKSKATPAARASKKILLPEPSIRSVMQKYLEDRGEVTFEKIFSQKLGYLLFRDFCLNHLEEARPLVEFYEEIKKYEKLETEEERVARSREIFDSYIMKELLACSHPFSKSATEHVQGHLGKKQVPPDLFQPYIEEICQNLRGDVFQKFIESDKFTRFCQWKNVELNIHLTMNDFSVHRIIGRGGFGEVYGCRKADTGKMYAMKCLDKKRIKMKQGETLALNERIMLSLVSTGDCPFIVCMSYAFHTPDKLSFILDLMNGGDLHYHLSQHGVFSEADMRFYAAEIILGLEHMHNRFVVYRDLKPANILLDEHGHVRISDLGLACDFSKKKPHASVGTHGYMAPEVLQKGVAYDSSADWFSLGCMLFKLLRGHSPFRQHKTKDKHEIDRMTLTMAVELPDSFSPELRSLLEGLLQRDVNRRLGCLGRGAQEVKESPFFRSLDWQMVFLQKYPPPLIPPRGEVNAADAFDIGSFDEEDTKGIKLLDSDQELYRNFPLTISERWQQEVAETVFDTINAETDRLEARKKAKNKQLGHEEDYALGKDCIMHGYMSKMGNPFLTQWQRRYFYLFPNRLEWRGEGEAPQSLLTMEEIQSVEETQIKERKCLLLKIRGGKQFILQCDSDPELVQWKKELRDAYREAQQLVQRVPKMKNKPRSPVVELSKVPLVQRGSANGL

[9] = target: Beta-2 adrenergic receptor (Homo sapiens) (UniProt P07550); assay: agonist-induced loss of surface beta2AR – cell-based, FAP fluorogen, flow cytometry, validation set, pilot screen (AID 504459;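 active = percent response above 42, roughly 3 SD of non-fluorescent test compounds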;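 note: agonist-driven loss of surface beta2AR via internalization measured by FAP dye flow cytometry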); conditions: Am2.2-beta2AR cells, at 10 µM, stronger effect = higher value
Sequence of Beta-2 adrenergic receptor (Homo sapiens) (P07550 whole entry, looked up): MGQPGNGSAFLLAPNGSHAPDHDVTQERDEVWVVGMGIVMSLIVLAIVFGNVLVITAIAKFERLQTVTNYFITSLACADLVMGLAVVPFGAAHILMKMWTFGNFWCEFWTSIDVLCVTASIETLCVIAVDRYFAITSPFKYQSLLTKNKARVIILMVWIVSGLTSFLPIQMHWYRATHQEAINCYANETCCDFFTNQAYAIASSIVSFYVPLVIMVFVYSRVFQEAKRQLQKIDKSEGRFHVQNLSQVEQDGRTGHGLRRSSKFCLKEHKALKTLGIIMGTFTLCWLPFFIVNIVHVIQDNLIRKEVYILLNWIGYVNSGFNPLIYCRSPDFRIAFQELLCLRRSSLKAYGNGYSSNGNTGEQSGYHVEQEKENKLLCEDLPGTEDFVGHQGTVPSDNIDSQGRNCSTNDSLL

[10] = target: AP-2 complex subunit beta (Homo sapiens) (UniProt P63010); assay: beta-arrestin/AP2 interaction blockers – biochemical, validation set, GST-AP2 beads, flow cytometry, pilot screen (AID 504541;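 active = inhibition above 54%, about 3 SD of non-fluorescent compounds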;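 note: AP2 carries R879A mutation and is captured from E. coli lysate; bead-bound FITC arrestin peptide fluorescence measuring arrestin peptide binding to AP2; 0% = DMSO wells and 100% = excess unlabeled arrestin peptide control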); conditions: FITC arrestin peptide, at 10 µM, stronger effect = higher value, AP2 beta2 appendage fragment, R879A mutant
Sequence of AP-2 complex subunit beta (Homo sapiens) (P63010 whole entry, looked up, the tested form may be a part, one chain of several): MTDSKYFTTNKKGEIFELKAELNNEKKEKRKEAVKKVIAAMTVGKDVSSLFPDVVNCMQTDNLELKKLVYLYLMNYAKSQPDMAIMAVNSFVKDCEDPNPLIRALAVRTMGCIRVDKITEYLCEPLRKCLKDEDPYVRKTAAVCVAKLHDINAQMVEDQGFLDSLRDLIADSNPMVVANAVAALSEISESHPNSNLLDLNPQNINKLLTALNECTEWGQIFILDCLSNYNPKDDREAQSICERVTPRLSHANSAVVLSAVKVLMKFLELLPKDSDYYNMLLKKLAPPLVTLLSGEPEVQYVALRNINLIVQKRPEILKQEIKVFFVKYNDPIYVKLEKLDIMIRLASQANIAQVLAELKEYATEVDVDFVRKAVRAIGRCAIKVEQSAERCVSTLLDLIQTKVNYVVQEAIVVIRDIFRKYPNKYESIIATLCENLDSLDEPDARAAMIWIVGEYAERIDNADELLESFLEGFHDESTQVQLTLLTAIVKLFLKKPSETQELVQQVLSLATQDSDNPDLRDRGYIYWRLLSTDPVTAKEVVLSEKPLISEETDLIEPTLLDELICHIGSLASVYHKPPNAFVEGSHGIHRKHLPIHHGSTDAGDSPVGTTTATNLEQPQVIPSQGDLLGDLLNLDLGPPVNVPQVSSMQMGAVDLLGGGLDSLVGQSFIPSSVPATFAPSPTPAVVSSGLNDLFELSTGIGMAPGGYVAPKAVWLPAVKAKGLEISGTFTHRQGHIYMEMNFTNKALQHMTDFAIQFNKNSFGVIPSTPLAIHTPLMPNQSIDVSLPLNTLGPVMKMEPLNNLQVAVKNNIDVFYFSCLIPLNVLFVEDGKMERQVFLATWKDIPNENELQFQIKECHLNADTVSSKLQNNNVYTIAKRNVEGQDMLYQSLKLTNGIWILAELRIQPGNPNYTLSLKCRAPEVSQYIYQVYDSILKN

[11] = cytosolic pH regulators acting via V-ATPase – S. cerevisiae, pHLuorin, HTS validation (AID 504600; in the data active = response above about 15%;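 note: plate controls were DMSO for no effect and reference compound for full effect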); conditions: V-ATPase proton transport, at 10 µM, stronger effect = higher value
[12] = test system: anti-desmoglein-3 scFv antibody binding to human DSG3; assay: blockers of pathogenic pemphigus antibody–desmoglein-3 binding – biochemical, validation compound set, bead-based, flow cytometry, pilot screen (AID 588368); conditions: Protein G beads, DSG3-Fc, scFv-GFP binding, at 10 µM, stronger effect = lower value;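 note: signal is the median channel fluorescence of bead-bound GFP antibody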
[13] = Nile Red efflux blockade in pump-expressing yeast – validation compound set, multiplex, phenotypic, pilot screen (AID 588506;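 active = efflux inhibition above 0.42, the validation set average plus 4 SD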;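 note: Nile Red retained in cells so higher fluorescence means more efflux inhibition; 0 = negative control wells and 1 = enniatin B 25 µM full block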); conditions: S. cerevisiae pump-expressing triplex, Nile Red efflux flow cytometry; at 10 µM; stronger effect = higher value; the pumps come from Candida albicans
[14] = target: ATP-binding cassette sub-family B member 6 (Homo sapiens) (UniProt Q9NP58); assay: blockers of ABCB6-driven porphyrin uptake – K562-ABCB6 cells, flow cytometry, validation set, pilot screen (AID 588550;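 active = inhibition above the screen-wide mean plus 3 SD, about 51%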;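 note: 0% = DMSO wells and 100% = benzethonium chloride 70 µM positive control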); conditions: K562-ABCB6 porphyrin accumulation, 1 h, at 10 µM, stronger effect = higher value
Sequence of ATP-binding cassette sub-family B member 6 (Homo sapiens) (Q9NP58 whole entry, looked up): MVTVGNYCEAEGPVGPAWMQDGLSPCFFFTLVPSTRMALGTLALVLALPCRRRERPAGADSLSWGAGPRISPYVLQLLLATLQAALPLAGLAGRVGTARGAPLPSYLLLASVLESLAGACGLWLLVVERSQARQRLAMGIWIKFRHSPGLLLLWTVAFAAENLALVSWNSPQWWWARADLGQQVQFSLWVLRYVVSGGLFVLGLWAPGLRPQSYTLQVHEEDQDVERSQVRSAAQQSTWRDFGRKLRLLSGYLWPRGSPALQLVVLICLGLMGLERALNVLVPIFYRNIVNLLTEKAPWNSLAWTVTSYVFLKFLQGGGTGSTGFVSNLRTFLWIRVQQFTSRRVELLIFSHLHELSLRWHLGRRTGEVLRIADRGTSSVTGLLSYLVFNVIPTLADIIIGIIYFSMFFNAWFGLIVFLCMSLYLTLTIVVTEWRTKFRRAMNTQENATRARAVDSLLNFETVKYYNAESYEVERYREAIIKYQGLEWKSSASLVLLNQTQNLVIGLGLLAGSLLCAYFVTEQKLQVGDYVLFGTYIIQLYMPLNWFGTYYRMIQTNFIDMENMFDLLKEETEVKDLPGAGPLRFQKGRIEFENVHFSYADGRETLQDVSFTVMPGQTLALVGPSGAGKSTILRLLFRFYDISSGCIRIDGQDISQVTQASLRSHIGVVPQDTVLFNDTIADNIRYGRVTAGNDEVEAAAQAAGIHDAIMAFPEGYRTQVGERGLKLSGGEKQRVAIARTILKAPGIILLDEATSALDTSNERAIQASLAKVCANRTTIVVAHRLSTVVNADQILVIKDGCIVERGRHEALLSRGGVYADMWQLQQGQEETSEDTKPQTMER

[15] = AML differentiation inducers, ER-HoxA9 marrow cells – cell-based, GFP/MAC1 double positive, flow cytometry, validation set, primary screen (AID 588685;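 active = differentiation response of at least 50%, scaled between solvent and reference control, from cells with both markers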;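 note: compound exposure lasts four days before antibody staining and flow analysis; 0% = DMSO wells and 100% = 5 µM fulvestrant positive control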); conditions: stronger effect = higher value, normalized: vehicle 0, fulvestrant 100
[16] = hit retest on RPL19A-GFP reporter strain – cell-based, S. cerevisiae, flow cytometry, cherry picks, mother/daughter gates, confirmation (AID 2270;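 active = GFP response below 50% of the DMSO control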); conditions: 3 h, at 10 µM, stronger effect = lower value, 100 = same GFP as DMSO wells
[17] = yeast TOR pathway reporter LAP4-GFP change – cell-based, cherry picks, flow cytometry, mother/daughter gates, confirmation (AID 2271;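 active = GFP response above 150% of the DMSO control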;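 note: ratio of sample to DMSO plate mean so 100% equals DMSO level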); conditions: S. cerevisiae LAP4-GFP strain, 3 h, at 10 µM, stronger effect = higher value, 100 means same as DMSO control
[18] = TOR pathway reporter MEP2-GFP, retest of hits – S. cerevisiae, flow cytometry GFP, cherry picks, confirmation (AID 2272;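 active = GFP response above 150% of the DMSO control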;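 note: ratio of well signal to plate DMSO mean so 100% equals DMSO level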); conditions: S. cerevisiae MEP2-GFP strain, 3 h, at 10 µM, stronger effect = higher value
[19] = TOR pathway CIT2 reporter hit retest – S. cerevisiae, GFP fusion, cherry picks, mother/daughter gates, confirmation (AID 2274;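 active = GFP response above 150% of the DMSO level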); conditions: S. cerevisiae CIT2-GFP strain, flow cytometry, 3 h, at 10 µM, stronger effect = higher value
[20] = yeast AGP1-GFP level changes, GLN3 branch – cell-based, multiplex flow cytometry, S. cerevisiae, primary screen (AID 1887;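 active = GFP signal above the screen-wide mean plus 3 SD, that is over about 124.5% of the solvent control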;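 note: AGP1-GFP fusion strain of S. cerevisiae within a five-strain barcoded multiplex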); conditions: 3 h, at 10 µM, stronger effect = higher value
[21] = measured here: daughter cell gate
[22] = measured here: mother cell gate
[23] = measured here: daughter cell gate response
[24] = measured here: mother cell gate response

Cc1ccc(NCCC(=O)c2ccccc2)cc1Cl
63%: double positive events [5]
inactive: percent of DMSO control GFP [1] 86.2% | GFP response vs DMSO [2] 110% | percent response of DMSO control [3] 110% | GFP response vs DMSO [4] 78.7% | vesicle binding response [5] 171% | inhibition [6] 28.8% | superoxide response (% of plate) [7] 99.7% | aptamer binding inhibition [8] 2% | response [9] 2.53% | inhibition [10] -12.3% | response [11] 2.25% | binding (% of control) [12] 98% | efflux inhibition (fraction of control) [13] -0.24 | inhibition [14] 10% | differentiation response [15] -0.82%

COc1ccc(NC(=O)C2C(=O)N(CCO)C3(C)CC2c2ccccc2O3)cc1 (configuration not stated)
inactive: percent of DMSO control GFP [1] 99.6% | GFP response vs DMSO [2] 106% | percent response of DMSO control [3] 104% | GFP response vs DMSO [4] 79.8% | vesicle binding response [5] 158% | inhibition [6] 5.49% | superoxide response (% of plate) [7] 96.6% | aptamer binding inhibition [8] 3% | response [9] -2.11% | inhibition [10] 6.58% | response [11] -0.98% | binding (% of control) [12] 107% | efflux inhibition (fraction of control) [13] -0.46 | inhibition [14] 13% | differentiation response [15] 5.73%
70.2%: double positive events [5]

Nc1nc2c(ncn2COCCO)c(=O)[nH]1
63.1%: double positive events [5]
inactive: GFP response vs DMSO [2] 123% | percent response of DMSO control [3] 103% | GFP response vs DMSO [4] 74.8% | GFP response vs DMSO [16] 100% | GFP response relative to DMSO [17] 101% | GFP response vs DMSO [18] 99.5% | GFP response, % of DMSO [19] 101% | vesicle binding response [5] 154% | inhibition [6] 16.2% | superoxide response (% of plate) [7] 83.2% | aptamer binding inhibition [8] 6% | response [9] -6.98% | inhibition [10] -5.88% | response [11] 0.6% | binding (% of control) [12] 107% | efflux inhibition (fraction of control) [13] -0.09 | inhibition [14] 0% | differentiation response [15] -4.91%
97.9%: GFP response relative to DMSO [17, 23]
active: percent of DMSO control GFP [1] 78.1%
100%: GFP response vs DMSO [16, 22] | GFP response relative to DMSO [17, 24] | GFP response, % of DMSO [19, 22]
104%: GFP response, % of DMSO [19, 21]
101%: GFP response vs DMSO [16, 21]

O=c1[nH]c(=O)n([C@H]2C[C@H](O)[C@@H](CO)O2)cc1F
99.2%: GFP response vs DMSO [16, 22]
active: GFP response vs DMSO [2] 142%
93.7%: GFP response, % of DMSO [19, 21] | GFP response, % of DMSO [19, 22]
97.2%: GFP response relative to DMSO [17, 24]
97.8%: GFP response vs DMSO [16, 21]
72.9%: double positive events [5]
96.6%: GFP response relative to DMSO [17, 23]
inactive: percent of DMSO control GFP [1] 91.1% | percent response of DMSO control [3] 101% | GFP response vs DMSO [4] 93.5% | GFP response vs DMSO [16] 98.6% | GFP response relative to DMSO [17] 97.3% | GFP response vs DMSO [18] 101% | GFP response, % of DMSO [19] 93.4% | vesicle binding response [5] 155% | inhibition [6] 4.52% | superoxide response (% of plate) [7] 94.8% | aptamer binding inhibition [8] 9% | response [9] -2.6% | inhibition [10] 1.52% | response [11] -0.54% | binding (% of control) [12] 98% | efflux inhibition (fraction of control) [13] -0.38 | inhibition [14] 11% | differentiation response [15] -5.73%

Cc1cccc(N(C)C(=S)Oc2ccc3ccccc3c2)c1
inactive: percent of DMSO control GFP [1] 94.4% | GFP response vs DMSO [2] 114% | percent response of DMSO control [3] 95.2% | GFP response vs DMSO [4] 78.7% | GFP response, % of DMSO [20] 97.5% | inhibition [6] -8.09% | superoxide response (% of plate) [7] 87.4% | aptamer binding inhibition [8] 0% | response [9] 11.2% | inhibition [10] -3.34% | response [11] 4.82% | binding (% of control) [12] 106% | efflux inhibition (fraction of control) [13] -0.38 | inhibition [14] 8% | differentiation response [15] -1.64%
86.4%: double positive events [5]

N=C(N)c1ccc(OCCCCCOc2ccc(C(=N)N)cc2)cc1
53.8%: double positive events [5]
inactive: percent of DMSO control GFP [1] 107% | GFP response vs DMSO [2] 105% | percent response of DMSO control [3] 96.5% | GFP response vs DMSO [4] 110% | GFP response, % of DMSO [20] 99.6% | inhibition [6] -7.79% | superoxide response (% of plate) [7] 98% | aptamer binding inhibition [8] -23% | response [9] 20.7% | inhibition [10] -15.3% | response [11] -1.89% | binding (% of control) [12] 112% | efflux inhibition (fraction of control) [13] 0.285 | inhibition [14] 9% | differentiation response [15] 8.59%

Cc1ccc2[nH]c3c(c2c1)CN(C(=O)CN1CCSCC1)CC3
inactive: percent of DMSO control GFP [1] 100% | GFP response vs DMSO [2] 93% | percent response of DMSO control [3] 101% | GFP response vs DMSO [4] 102% | GFP response, % of DMSO [20] 101% | vesicle binding response [5] 66.8% | inhibition [6] -51.3% | aptamer binding inhibition [8] 0% | response [9] -263% | inhibition [10] -3.3% | response [11] 0.82% | binding (% of control) [12] 439% | efflux inhibition (fraction of control) [13] -0.04 | differentiation response [15] 28.6%
60.8%: double positive events [5]

CC1(C)C2CCC1(C)C(OCC[N+](C)(C)CC(=O)OC1CCCCC1)C2 (configuration not stated)
inactive: percent of DMSO control GFP [1] 88% | GFP response vs DMSO [2] 104% | percent response of DMSO control [3] 104% | GFP response vs DMSO [4] 78.1% | vesicle binding response [5] 196% | inhibition [6] 12.3% | superoxide response (% of plate) [7] 95.2% | aptamer binding inhibition [8] -4% | response [9] -4.15% | inhibition [10] -2.94% | response [11] 3.18% | binding (% of control) [12] 109% | efflux inhibition (fraction of control) [13] -0.06 | inhibition [14] 6% | differentiation response [15] -5.73%
70%: double positive events [5]
